# Screening results (PubChem)
# A selection: hits, their analogues and other compounds. The true share with any hit is near 19%.
# HT1080NT lethal: kills 2HG-producing HT-1080-NT fibrosarcoma cells. HT-1080-NT fibrosarcoma viability, CellTiter-Glo ATP luminescence, 48 h. Potency, µM (highest dose often 46.1 µM), for inactives: at the highest dose activity, negative = less viability, most hits filed as cytotoxic. actives 1.6% (n = 360,000);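 note: NT is the 2HG producing partner of a matched IDH1 knockdown line; potency is the fitted concentration of half-maximal effect; 0% = DMSO-treated cells and -100% = media-only wells without cells; nearly all actives have a fitted effect of over 55% in size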
#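 HT-1080-NT; 750 cells/well; 5% FBS RPMI; 48 h compound, 37 degrees C; CellTiter-Glo luminescence; curve fitting and curve-class assignment.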
# DT40 TDP1 CPT: DT40-hTDP1 cell growth loss with CPT | chicken DT40 Tdp1-/-;hTDP1 cells + 20 nM CPT, ATP luminescence, 48 h | Potency, µM (doses to about 46.2 µM), for the others: at the top dose activity change, negative = growth inhibition, most hits filed as inhibitors | actives 12% (n = 420,000); note: potency is the fitted concentration of half-maximal effect; nearly all actives have a fitted effect of over 55% in size
#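 Chicken DT40 Tdp1-/- cells stably complemented with human TDP1 were seeded at 400 cells/well in medium containing 20 nM camptothecin, exposed to pin-transferred compounds, and grown at 37 °C for at least 48 hr. Viability was read as ATP luminescence.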
# IL1B secr inh: inflammasome signaling inhibition, IL-1 beta readout; activity change, % at 57.5 µM; THP-1 LPS/ATP IL-1B secretion, AlphaLISA, 16 h; hits give low values; actives 4.7% (n = 360,000); AID 743279; in the data active = activity change below about -50%; inconclusive = mostly about -30% to -49%
#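 Secreted IL-1B measured by AlphaLISA bead assay after 16 h compound exposure of THP-1 cells; compounds (final up to 57.5 uM) added 1 h before LPS (250 ng/mL) and ATP (1.25 mM) stimulation; lower signal means less secretion.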
# TDP1 cell noCPT: qHTS for Inhibitors of human tyrosyl-DNA phosphodiesterase 1 (TDP1): qHTS in cells in absence of CPT; AID 686978, 2013; actives 15% (n = 420,000); Potency, µM (doses to about 46.2 µM), for inactives: top-dose activity change, negative = growth inhibition, most hits filed as inhibitors; DT40 Tdp1-/- hTDP1 cells, no CPT, ATP luminescence, 48 h; note: potency is the fitted concentration of half-maximal effect; nearly all actives have a fitted effect of over 55% in size
#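 Growth kinetics read by CellTiter-Glo luminescence after ≥48 hr at 37 °C. Cells: DT40 Tdp1-/- stably carrying human TDP1, 400 per well, compound exposure in the absence of CPT (DMSO vehicle).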
# HT1080 IDH1KD tx: kills HT-1080 cells with IDH1 knockdown; Potency, µM (series often up to 46.1 µM), inactives show top-dose activity, negative = toxicity, most hits filed as cytotoxic; actives 2% (n = 360,000); HT-1080 IDH1 knockdown viability, ATP luminescence, 48 h;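 note: potency is the fitted concentration of half-maximal effect; 0% = DMSO wells and -100% = cell-free medium wells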
#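 Knockdown cells (IDH1KD HT-1080) received compounds 2 h after plating at 750 cells/well and were kept 48 h at 37 °C in 5% FBS RPMI. A CellTiter-Glo luminescence read gave % activity for curve fitting.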
# Active calls of the source: *; ? = inconclusive; / = no result shown; [ ] = dose if it differs, or a comment. Unless noted, calls come from the whole dose curve; as a rule, active = well fitted curve in the direction sought with a large enough effect; inconclusive = small, poorly fitted or top-dose-only effect, or another doubt; inactive = no such curve, though single readings can be large; an effect the other way counts as inactive or inconclusive. Unless noted, % is set by controls: 0 for no effect and ±100 for the full control effect.
SMILES,HT1080NT lethal,DT40 TDP1 CPT,IL1B secr inh,TDP1 cell noCPT,HT1080 IDH1KD tx
Cc1ccc(S(=O)(=O)N2C(=O)CCC2C(=O)O/N=C(\N)c2cccc([N+](=O)[O-])c2)cc1 (stereo unspecified),-12.4%,-19.0%,21.5,-12.6%,-1.2%
O=S1(=O)[C@H]2C[C@@H]3C=C[C@@]2(CN1Cc1cccc(F)c1)O3,15.2%,?,14.6,-0.8%,10.3%
COc1ccccc1NC(=O)COC(=O)COc1cccc2c1OC(C)(C)C2,12.1%,-10.5%,1.0,-13.8%,11.8%
CCc1nc(SCC(=O)Nc2ccc(N(C)C)cc2)c2ccccc2n1,-2.0%,?,?,14.6µM*,-12.4%
O=C(NC1(C(F)(F)F)NC(=O)N(c2ccc(F)cc2)C1=O)c1ccncc1 (stereo unspecified),11.9%,9.0%,19.3,-8.0%,24.8%
COc1ccc(C(C(=O)NC(C)(C)C)N(C[C@H]2CC[C@@H]([C@@H]3CC[C@H](CO)O3)O2)C(=O)c2ccccc2)cc1 (stereo partly specified),6.8%,1.3%,31.3,-8.2%,-0.9%
CN(CC(=O)Nc1ccc(F)cc1)C(=O)COC(=O)CNC(=O)c1ccc(Cl)cc1Cl,-0.3%,4.3%,-8.6,-1.9%,4.9%
Nc1ccccc1Nc1cc(-c2ccccc2)nn1-c1cccc(Cl)c1,?,-15.4%,-52.1*,?,?
O=C(Nc1ccncc1)C1CCCN(S(=O)(=O)c2cccc3cccnc23)C1 (stereo unspecified),3.26µM*,1.84µM*,33.1,1.64µM*,?
COc1ccc(N2CCN(S(=O)(=O)c3ccc4c(c3)CC(C)N4C(C)=O)CC2)cc1 (stereo unspecified),/,6.51µM*,/,?,/
CCOC(=O)C1CCN(C(=O)C2CCN(S(=O)(=O)c3ccc4c(c3)CC(C)N4C(C)=O)CC2)CC1 (stereo unspecified),-0.7%,?,17.3,-25.8%,-0.6%
C=CCC1(CC=C)CCCN1C(=O)C1CCC(=O)N(CCc2ccc(Cl)cc2)C1 (stereo unspecified),4.3%,18.4µM*,0.0,13µM*,-0.3%
COc1ccc(Cc2nn3c(-c4ccccc4Br)nnc3s2)cc1,-26.1%,?,-84.5*,?,1.4%[9.24 µM]
CCOc1cc(-c2nc(-c3ccc(-c4ccc(OC)cc4)nc3OC)no2)cc(OCC)c1OCC,/,18.4µM*,/,10.3µM*,/
O=C(O)COc1c(-c2ccco2)oc2ccccc2c1=O,-0.8%,5.1%,17.9,-10.0%,0.6%
CN(CCc1ccccn1)S(=O)(=O)c1ccc(F)cc1,1.6%,-9.7%,15.3,-20.7%,-0.7%
COc1cccc(NC(=O)N2CCN(c3nc(-c4cccc(OC)c4)cs3)CC2)c1,-2.7%,5.17µM*,-16.1,5.17µM*,-26.8%
Cc1c(C(=O)NCC2(N3CCOCC3)CCCC2)cnn1-c1nccc(-c2ccccc2F)n1,/,4.2%[9.04 µM],/,-9.4%,/
CCOc1ccc(NC(=O)Cn2sc3nc(C)cc(C)c3c2=O)cc1,20.5%,2.06µM*,-88.6*,2.59µM*,12.0%
CCCNC(=O)c1cc(Cl)c(NC(=O)C2=C(C)OCCS2)cc1OC,-3.9%,?,-53.3*,?,-12.6%
O=C(O)c1ccc(NC(=O)c2ccc(Cl)c(S(=O)(=O)N3CCCCCC3)c2)cc1,/,-21.2%,/,-18.1%,/
Cc1nnc2n(c1=O)N=C(c1ccc(Cl)cc1)CS2,-16.8%,-1.7%,-5.0,-3.5%,-20.3%
CCc1ccc(OCC(=O)N(Cc2ccco2)Cc2ccco2)cc1,/,?,/,20.6µM*,/
CC(N)=Nc1ccc([N+](=O)[O-])cc1,19.3%,-10.3%,5.8,-2.8%,13.1%
CCN(c1ccccc1)S(=O)(=O)c1ccc(C(=O)N(C)CCc2ccc(OC)c(OC)c2)cc1,-13.7%,?,-17.6,20.6µM*,-1.2%
SMILES,HT1080NT lethal,DT40 TDP1 CPT,IL1B secr inh,TDP1 cell noCPT,HT1080 IDH1KD tx
COC(=O)C1=CN(c2ccc(C(C)(C)C)cc2)C(N)=C(C#N)C1c1cccc2ccccc12 (stereo unspecified),?,14.6µM*,6.7,13µM*,?
Cc1nn(CC(=O)NCCC2=CCCCC2)c(C)c1S(=O)(=O)N(C)C,4.6%,?,22.3,-3.0%,7.3%
COc1ccccc1NC(=O)CCc1c(C)nc2c(-c3ccc(F)cc3)c(C)nn2c1C,-18.8%,14.6µM*,-2.4,?,2.8%
O=C(Nc1ccccc1)c1ccc(N2CCN(c3ccccc3)CC2)c(S(=O)(=O)N2CCOCC2)c1,0.0%,7.3%,-16.0,16.7%,0.3%
O=C(Nc1ccc(Cl)cc1)c1nc[nH]c1C(=O)NCCCCNC(=O)c1[nH]cnc1C(=O)Nc1ccc(Cl)cc1,7.4%,5.8µM*,?,4.61µM*,8.6%
CCNc1ncnc2c1nnn2C,/,-10.6%,/,-10.9%,/
COc1ccc(COC(=O)c2cc([N+](=O)[O-])ccc2N2CCOCC2)cc1F,0.0058µM*,0.0231µM*,0.6,0.0116µM*,0.0052µM*
O=C(c1cc(S(=O)(=O)N2CCN(c3ccccc3)CC2)ccc1Cl)N1CCCC(C(F)(F)F)C1 (stereo unspecified),-16.9%,14.6µM*,-8.2,?,-24.3%
COc1ccc(CNC(=O)C2CCN(C(=O)c3sccc3-n3cccc3)CC2)cc1,-10.4%,-2.8%,?,8.9%,2.9%
Cc1ccc(-c2ocnc2C(=O)Nc2nc(C)cs2)cc1,-26.3%,-10.4%,0.2,-24.8%,-0.6%
CC(C)(C)c1ccc(OCCSc2nc(-c3cccs3)nc3cc(=O)[nH]n23)cc1,/,18.4µM*,/,?,/
Cc1cccc(-c2nc3c(cnn3-c3ccccc3)c(=O)n2-c2ccc(Cl)cc2)c1,/,?,/,14.6µM*,/
Cc1ccc2nc(N3CCN(S(=O)(=O)c4ccc5c(c4)OCCO5)CC3)c(C#N)cc2c1,3.6%,11.2µM*,9.3,?,4.5%
Cc1ccc(Oc2ccc(S(=O)(=O)N3CCOCC3)cc2C(N)=O)c(-n2nc3ccccc3n2)c1,?,3.66µM*,45.9,4.11µM*,4.11µM*
COc1ccc(NC(=O)[C@H](C)NS(=O)(=O)c2ccc(NC(C)=O)cc2)cc1Cl,14.3%,12.3%,-10.7,4.2%,15.2%
O=C(NCC(c1cccnc1)N1CCOCC1)C1CCCCC1 (stereo unspecified),1.7%,16.6%,6.7,-5.3%,0.1%
CC(C)(C)c1cc(S(=O)(=O)CCc2ccccn2)cc(C(C)(C)C)c1F,?,13µM*,-87.6*,14.6µM*,?
Cc1ccc2cc(CN(CCN3CCOCC3)Cc3nnnn3Cc3ccco3)c(=O)[nH]c2c1C,4.4%,?,-2.1,-24.5%,7.2%
Cc1cccc(NC(=O)c2oc3ccccc3c2NC(=O)c2cc(=O)c3ccccc3o2)c1,/,-8.1%,/,0.2%,/
CCCN1C(=O)/C(=C\C=C2\N(CC)c3ccccc3C2(C)C)SC1=S,-0.2%,16.4µM*,6.0,13µM*,4.2%
O=C(O)C1OC(Oc2cc3oc(-c4ccccc4)cc(=O)c3c(O)c2O)C(O)C(O)C1O (stereo unspecified),3.1%,23.1µM*,0.8,?,9.2%
CNCCCCOc1ccccc1Cc1ccccc1,/,7.5µM*,/,8.41µM*,/
O[C@@H]1C[C@H](c2ccc(Cl)cc2)N(Cc2cccs2)C[C@H]1n1cc(-c2ccc(F)cc2)nn1,7.0%,-21.3%,42.5,?,13.8%
Cc1cc(C(=O)Cn2nc(C(=O)O)c3ccccc3c2=O)c(C)n1CC(F)(F)F,-12.1%,-9.6%,-2.0,-4.0%,-19.6%
